# Compounds with a hit are over-represented: about 4.1% of the library has one in this group of screens.
# FBA Mtb inh – inhibitors of M. tuberculosis fructose-bisphosphate aldolase; AID 588726; purified M. tuberculosis FBA, fluorescence read-out; 2.3% of 360,000 active; P9WQA3; inhibition, % at 1 µM; in the data active = inhibition above about 27%
# Target sequence (P9WQA3 whole entry, looked up): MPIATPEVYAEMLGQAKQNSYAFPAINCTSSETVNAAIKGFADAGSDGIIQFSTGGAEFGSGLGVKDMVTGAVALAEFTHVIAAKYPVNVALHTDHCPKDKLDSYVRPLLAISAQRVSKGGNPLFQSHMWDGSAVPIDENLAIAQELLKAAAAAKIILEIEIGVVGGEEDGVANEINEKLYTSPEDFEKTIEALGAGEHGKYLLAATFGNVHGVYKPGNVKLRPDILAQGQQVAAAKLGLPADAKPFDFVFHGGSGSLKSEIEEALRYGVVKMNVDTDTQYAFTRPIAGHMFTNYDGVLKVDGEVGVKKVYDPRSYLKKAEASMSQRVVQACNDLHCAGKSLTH
# Vc quorum ag – induces V. cholerae light production without autoinducers; activation, % at 18.7 µM; V. cholerae BH1578 lux reporter, luminescence, 6 h; 0.16% of 350,000 active; in the data active = activation mostly above about 9.7%, no sharp cut-off
# GDH-TPI inh – inhibits GDH-TPI coupling enzymes, artifact for Mtb FBA screen; GDH-TPI coupled enzyme counterscreen, NADH absorbance; inhibition, % at 4.8 µM; 1.2% of 360,000 active; AID 588335; in the data active = inhibition above about 30%
# Mtb UGM inh – blocks M. tuberculosis UGM enzyme | inhibition, % at 10 µM | purified UGM, fluorescence polarization probe displacement | 0.06% of 320,000 active | AID 504406; in the data active = inhibition above about 10%, passing the limit was not always enough
# RecA intein inh – blocks M. tuberculosis RecA intein splicing. P9WHJ3. 0.75% of 290,000 active. cell-free RecA intein splicing, fluorescence. inhibition, % (test concentration not listed). AID 2221; in the data active = inhibition above about 30%
# Rv3671c inh – Rv3671c (M. tuberculosis) protease inhibition; P9WHR9; inhibition, % at 5.96 µM; 0.048% of 320,000 active; AID 2606; in the data active = inhibition above about 38%;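 note: extracellular domain of Rv3671c used as enzyme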
# A number is an active result; i = inactive; nt = no result given; + = active, no number.
SMILES,FBA Mtb inh,Vc quorum ag,GDH-TPI inh,Mtb UGM inh,RecA intein inh,Rv3671c inh
O=C(c1ccccc1)[C@@H]1[C@@H](C(=O)c2ccc(F)cc2)[C@@]2(C(=O)Nc3ccccc32)[C@H]2c3ccccc3C=CN12,i,i,i,i,31.4,i
O=S(=O)(Nc1ccc(C(O)(C(F)(F)F)C(F)(F)F)cc1)c1cccc2cccnc12,i,i,i,nt,nt,nt
COc1ccc(/C(O)=C(\C#N)c2nc3ccccc3n2C)cc1OC,i,i,51,i,i,i
CCCc1cc(=O)oc2c3c(cc(OCC(=O)NCC4CCC(C(=O)O)CC4)c12)OC(C)(C)CC3 (centres undefined),+,i,i,i,i,i
Cc1ccccc1NC(=O)C1CCCN1/C=C/C(=O)C(F)(F)F (centres undefined),i,i,i,i,i,i
COc1cc(NS(=O)(=O)c2ccc(NC(=O)c3cccnc3)cc2)ncn1,i,i,i,i,i,i
O=C(c1ccc(O)c(Br)c1)c1cc(Br)ccc1O,i,i,35,nt,nt,nt
COc1ccc2sc(-c3ccc(N(C)C)cc3)c(C#CCCO)c2c1,+,i,i,i,nt,i
CCn1cc(/C=C(\NC(=O)c2ccccc2)C(=O)NCCCN2CCOCC2)c2ccccc21,i,i,40,i,i,i
Cc1ccc(Cc2c(-c3ccco3)nc3ccc(Br)cn23)cc1,i,nt,nt,nt,nt,nt
CC(=O)c1sc(-c2ccccc2)cc1N,i,i,i,i,i,i
CSc1ccc(C(=O)c2[nH]c(=O)[nH]c2C)cc1,i,i,32.4,i,i,i
CSC1=N/C(=C/c2cccnc2)C(=O)N1Cc1ccccc1,i,i,32,i,i,i
COc1ccc(S(=O)(=O)c2c(N)n(Cc3ccco3)c3nc4ccccc4nc23)cc1,51,i,i,i,i,i
O=C(Nc1ccc2nc(-c3cccs3)[nH]c2c1)c1cccs1,i,i,54,i,i,i
Cc1ccc(S(=O)(=O)CCC(=O)Oc2ccc3c(C)cc(=O)oc3c2)cc1,+,i,i,i,i,i
CC1(C)CC(=O)C2=C(C1)NC(=O)CC2c1ccc(F)cc1 (centres undefined),i,30.2,i,i,i,i
CN1C[C@@H]2[C@@H]3C(=O)N(Cc4ccccc4)C(=O)[C@@H]3[C@](Cc3ccccc3)(C1=O)N2C(=O)c1ccc(F)cc1,i,i,i,nt,nt,nt
Cc1noc(C)c1COc1ccccc1C(=O)N(C)Cc1ccc(C(C)(C)C)cc1,i,i,i,i,nt,i
Cc1cccc(C(=O)N/N=C/c2ccc3c(c2)OCO3)n1,i,i,32.9,i,i,i
CSCCC(NC(C)=O)C(=O)Oc1ccc2c3c(c(=O)oc2c1)CCCC3 (centres undefined),+,i,i,nt,i,nt
Cc1cc(N/N=C/c2ccc(O)cc2O)nc(N2CCOCC2)n1,i,i,69.1,i,i,i
CC1CNC(=S)N(c2ccc(F)cc2)C1=O (centres undefined),i,i,i,nt,nt,nt
N#C/C(=C/c1ccc2c(c1)OCO2)C(=O)Nc1ccc(O)cc1,i,i,i,i,59,i
CC(C)(C)C(=O)Nc1nnc(SCC(=O)NC2CCCC2)s1,i,i,i,i,i,i
SMILES,FBA Mtb inh,Vc quorum ag,GDH-TPI inh,Mtb UGM inh,RecA intein inh,Rv3671c inh
O=C(Nc1ncn[nH]1)c1c(Cl)ccc(Cl)c1Cl,i,i,i,i,i,i
Nc1c(C(=O)Nc2ccccc2F)sc2nc(-c3cccnc3)ccc12,i,i,i,i,i,i
NNC(=O)c1csc(-c2ccc(C(F)(F)F)cc2Cl)n1,i,i,i,i,i,i
Cc1ccccc1-c1nnc(SCC(=O)c2c(N)n(C3CC3)c(=O)[nH]c2=O)o1,i,i,i,i,nt,i
O=[N+]([O-])c1cccc(-c2ccc(/C=N/NC(=S)Nc3cccc(F)c3)o2)c1,i,i,i,i,i,i
CCOc1ccc(CCNC(=O)C2CCCN(S(=O)(=O)N3CCOCC3)C2)cc1OCC (centres undefined),i,i,i,nt,i,i
CC(=O)Nc1cncc(-c2cccc(C(=O)NCCN(C)C)c2)n1,i,i,i,nt,nt,nt
C[C@@H](NC(=O)c1ncn2c1c(=O)[nH]c1ccc(Br)cc12)c1ccccc1,i,i,i,nt,nt,nt
O=C(COc1ccccc1C(=O)N/N=C\c1ccc(O)c(O)c1)N/N=C/c1ccc(O)c(O)c1,i,i,56.4,i,i,i
O=C(O)c1ccc2c(c1)C(=O)N(c1ccc([N+](=O)[O-])cn1)C2=O,i,i,35.7,i,i,i
Cc1[nH]n2c(=O)cc(C(C)C)nc2c1-c1ccccc1,i,i,i,i,i,i
C=CCN(c1ccccc1)S(=O)(=O)c1ccc2c(c1)N(C(C)=O)CCO2,i,i,i,i,i,i

# Compound activity (PubChem BioAssay)
